High-throughput results: PubChem, Buhrlage Lab, Dana-Farber Cancer Institute and Novartis Institutes for BioMedical Research (Cambridge, Mass)
USP30 block = blocks human USP30 ubiquitin-rhodamine cleavage; Q70CQ3; purified USP30, Ub-rhodamine cleavage fluorescence; inhibition, % at 25 µM; 47,000 compounds, 5.3% hits
Target sequence (Q70CQ3 whole entry, looked up): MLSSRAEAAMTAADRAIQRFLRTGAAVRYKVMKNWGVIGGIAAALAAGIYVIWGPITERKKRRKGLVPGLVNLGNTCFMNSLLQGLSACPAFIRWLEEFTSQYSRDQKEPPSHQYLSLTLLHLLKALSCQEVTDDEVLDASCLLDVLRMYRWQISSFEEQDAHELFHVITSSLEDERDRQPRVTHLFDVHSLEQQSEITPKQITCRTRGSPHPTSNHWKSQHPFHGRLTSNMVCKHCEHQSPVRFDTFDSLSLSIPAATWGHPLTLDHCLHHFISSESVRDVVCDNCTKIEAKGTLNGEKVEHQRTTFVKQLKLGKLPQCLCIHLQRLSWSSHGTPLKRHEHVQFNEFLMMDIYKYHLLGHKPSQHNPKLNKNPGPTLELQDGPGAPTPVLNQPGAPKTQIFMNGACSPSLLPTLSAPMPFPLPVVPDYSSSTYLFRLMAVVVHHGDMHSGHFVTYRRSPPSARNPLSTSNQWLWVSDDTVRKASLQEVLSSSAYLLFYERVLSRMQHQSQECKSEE
USP17 block = inhibitors of human USP17 deubiquitinase; purified USP17, Ub-rhodamine cleavage fluorescence, 3 h; inhibition, % at 50 µM; 47,000 compounds, 6.5% hits; AID 1645855
Large screens that a line does not name were inactive. In the library only some 9.6% were active in any assay of this set; here they are far more common. Rule as the data show it: active = inhibition above about 30%; inactive = the rest.

CCOc1ccc2c(c1)c(=O)c(C(=O)c1ccc(C)cc1)cn2CC(=O)Nc1ccc(C)c(C)c1	none (no result: USP30 block)
Cc1cccc2cc3c(nc12)N(S(=O)(=O)c1ccc(F)cc1)CC3	none
O=C(CSc1nnc(-c2ccncc2)n1Cc1ccccc1)NC1CCS(=O)(=O)C1 (stereo not drawn)	none
O=C(NC1CC2(CCN(CC3CC3)CC2)c2ccccc21)c1ccncc1 (stereo not drawn)	none
Cc1ccc(NC(=O)c2noc3c2CCc2sccc2-3)nc1	USP17 block 31.8
Cc1cc(Nc2cccc(C(=O)Nc3ccccc3C)c2)n2nc(-c3cccnc3)nc2n1	USP30 block 46.1
CC1=C2C[C@@H]3C(CN4CCSCC4)C(=O)O[C@@H]3C[C@@]2(C)CCC1 (stereo partly drawn)	none
Cc1cc(=O)n2c(n1)NC(=NCCc1c[nH]c3ccccc13)NC2c1ccccc1 (stereo not drawn)	none
O=C1c2ncccc2N(S(=O)(=O)c2cccc(F)c2)C[C@@H]2C[C@]12c1ccccc1	none
Cc1cccc(C)c1NC(=O)CN1C(=O)CC(c2ccccc2)=Nc2ccccc21	none
CCOC(=O)C(Cc1ccccc1)NC(=O)CCc1nnc2ccc(N(CC)CC)nn12 (stereo not drawn)	none
COc1cccc(C(=O)Nc2nc3ccc(S(=O)(=O)N4CCOCC4)cc3s2)c1OC	USP17 block 47.4 (no result: USP30 block)
O=S(=O)(Nc1ccc(Oc2ccccc2)cc1)c1ccccc1F	USP30 block 41, USP17 block 34
CCN(C(=O)c1cc2c(Cl)nc3ccccc3c2s1)c1ccccc1F	USP30 block 71.2
O=C(O)c1cccc(Nc2nc(-c3cccnc3)nc3ccccc23)c1	none
Cc1nccc(-c2ccc3c(c2)OCO3)n1	none
Cc1cccnc1NC(=O)c1noc2c1CCc1sccc1-2	none
CN(C)c1ccc(C(=O)Nc2ccc(S(=O)(=O)N3CCCC3)cc2)cc1	none
Cc1cc(C)c2cc(CN(C(=O)Nc3cccc(Cl)c3)C3CCCC3)c(=O)[nH]c2c1	none
c1ccc2c(-c3nnc(C4CC4)o3)nnc(NC3CCCCC3)c2c1	none
CC(C(=O)c1ccccc1)C1(O)C(=O)N(Cc2cccc3ccccc23)c2ccccc21 (stereo not drawn)	none
COc1ccc(-c2ccc(CCC(=O)Nc3c(C)cccc3C)o2)cc1	USP30 block 44.5
COc1ccc(C(=O)N2C[C@H]3C[C@H]4[C@](C2)(CN(CC(C)C)S4(=O)=O)O3)cc1	none
CC(C)=CCCC1(C)OC2=C(C(=O)c3cc(O)cc(O)c3C2=O)[C@H]2C=C(C)CC[C@H]21 (stereo partly drawn)	USP17 block 86
Cc1nc2sc(C(c3cccc(F)c3)N3CCC4(CC3)OCCO4)c(O)n2n1 (stereo not drawn)	none (no result: USP17 block)
CCN(CC)S(=O)(=O)c1ccc2c(c1)nc(CCC(=O)Nc1ccc(C)c(Cl)c1)n2CC	USP30 block 38.5
Cc1ccc(NC(=O)c2sc(=S)n(CCc3ccccc3)c2N)cc1	USP30 block 44, USP17 block 76
CC(C)c1noc2ncc(-c3nnc(Cc4ccc(F)cc4)o3)cc12	none
O=c1oc2ccccc2c(N2CCN(c3ccccn3)CC2)c1CN1CCCC1	none
O=C(Cn1cc(C(=O)c2ccccc2)c(=O)c2cc3c(cc21)OCCO3)Nc1ccc2c(c1)OCO2	none
CN(Cc1ccccc1Cl)C(=O)c1cccc(S(=O)(=O)N2CCc3ccccc32)c1	none
O=C(NCCc1c[nH]c2ccccc12)c1noc2c1CCc1sccc1-2	USP17 block 31.9
O=C(Nc1ccccc1F)c1oc(=O)c2ccccc2c1-c1ccccc1	none
Cc1ccc(NC(=O)c2oc3ccccc3c2NC(=O)COc2ccc(C)cc2)cc1	none
CCN(CC(=O)NCc1ccc(F)cc1)c1nc(CSc2ccccc2)nc2sc3c(c12)CCC3	none
COc1ccc(C(=O)c2c[nH]c(C(=O)NCCCn3ccnc3)c2)cc1	USP30 block 33
Cc1cc(NC(=O)c2ccc3c(=O)n4c(nc3c2)CCCCC4)no1	USP30 block 31.2
O=C(Nc1cccc2ccccc12)C1CCN(c2ccc(-c3ccc(F)cc3)nn2)CC1	USP17 block 44 (no result: USP30 block)
CCc1nc2c(c(=O)c3ccccc3n2C)c(=O)n1-c1ccc(C)cc1	USP17 block 48.6 (no result: USP30 block)
COc1cccc(-n2cc(-c3nc(-c4cccnc4)no3)c3ccccc3c2=O)c1	USP30 block 31.2
Cc1ccc(N(C(=O)CCCC(=O)Nc2ccccn2)C(C(=O)NC2CCCC2)c2ccc(F)cc2)c(C)c1 (stereo not drawn)	none
CCCC1(c2ccccc2)NC(=O)N(Cc2ccc(Cl)cc2)C1=O (stereo not drawn)	none
CCCn1c(-c2ccc(OC)cc2)nc2ccccc21	none (no result: USP30 block)
Cc1c(C(=O)NCC2CCCO2)nnn1-c1cccc(Cl)c1 (stereo not drawn)	none
O=C(Cn1ccc2ccc(Br)cc21)NCc1ccc2c(c1)OCO2	none
CCCn1c(CCC(=O)Nc2ccccc2C)nc2cc(S(=O)(=O)N3CCOCC3)ccc21	none
Cc1cc(C)n(CC(=O)Nc2ccc(F)cc2)c1-c1nc(C(C)C)no1	none (no result: USP17 block)
CC(C)S(=O)(=O)N1CCn2c(nnc2-c2cncc(Br)c2)C1	none
Cc1ccc(NC(=O)CSc2nnc(-c3ccncc3)o2)cc1F	USP17 block 46
N#Cc1ccc(NC(=O)c2ccc(S(=O)(=O)N3CCCCC3)cc2)cc1	USP30 block 53.9
O=C(c1ccncc1)N1CCCC1c1nnn2cc(C3CC3)ccc12 (stereo not drawn)	none
CC1CCN(c2nnc(-c3nc(C4CC4)no3)c3ccccc23)CC1	USP30 block 56.8
O=C(c1cc(C2CC2)[nH]n1)N1CCN(Cc2ccccc2)CC1	USP30 block 34
CC1(c2ncc(CNC(=O)c3n[nH]c4c3CCCC4)cn2)CCCCO1 (stereo not drawn)	USP30 block 31.6
Cc1ccc2nc(CNc3ccc(F)cc3C)cc(=O)n2c1	USP17 block 85
CC(OC(=O)c1ccc2c(=O)n3c(nc2c1)CCCCC3)C(=O)NC1CCCC1 (stereo not drawn)	USP30 block 46.8, USP17 block 30.6
O=c1cc(C2CCN(Cc3ccc(F)cc3)CC2)nc(-c2cccnc2)[nH]1	none
CCOc1cc2[nH]c(=O)n(CC3CCC(C(=O)N4CCC5(CC4)OCCO5)CC3)c(=O)c2cc1OCC (stereo not drawn)	none
Cc1sc2c(c1C)C(=O)NC(c1ccc(-c3ccc(F)cc3)o1)N2 (stereo not drawn)	none
Cc1ccc(NS(=O)(=O)c2cc(C(=O)N3CCCCC3)n(C)c2C)cc1C	none
Nc1cc(C2CCN(S(=O)(=O)c3ccc4c(c3)CCCC4)CC2)no1	USP30 block 47.7
CCc1ccc(NC(=O)COC(=O)C2CC(=O)N(c3ccc(F)cc3)C2)cc1 (stereo not drawn)	none
Cc1ccccc1NC(=O)C1(N(Cc2ccco2)C(=O)Cc2cc3ccccc3[nH]2)CCCCC1	none
CC(C)CNC(=O)C1CCN(c2ccc(-c3ccc(F)cc3)nn2)CC1	none (no result: USP30 block)
COc1cccc(C(=O)N2CCc3nc(C(=O)N4CCCC4)sc3CC2)c1	none
Cc1ccn2c(=O)cc(COc3cccc(NC(=O)COc4ccccc4C)c3)nc2c1	none
CCOc1ccc(NC(=O)Cn2c(=O)n(Cc3ccncc3)c(=O)c3ncccc32)cc1	none
COc1ccc2[nH]c(=O)c(CN(CCc3ccccc3C)C(=O)Nc3ccccc3OC)cc2c1	none
O=C(Cc1ccc(Cl)cc1)Nc1ccccc1N1CCCCC1	none
c1ccc2c(c1)N=C(c1ccc3c(c1)OCO3)CCN2	USP17 block 41
